KLF5 inhibitor: kruppel-like factor 5 inhibition; DLD-1 KLF5 promoter-luciferase reporter, luminescence; 0.23% of 290,000 active; inhibition, % at 5 µM;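 active = inhibition above a per-plate limit of that plate's mean compound inhibition plus 3 SD, cut at about 60% in these data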;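 also: 0% = DMSO wells and 100% = LY294002 at 200 µM; higher means less KLF5 promoter-driven luciferase light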
aSyn UTR inh: MLPCN primary screen, SNCA 5' untranslated region; alpha-synuclein 5'UTR reporter, inhibitor activity; inhibition, % (tested at 7.5 µM); 0.82% of 300,000 active; AID 1813; in the data active = inhibition above about 60%;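 also: H4 neuroglioblastoma cells stably carrying SNCA 5'UTR luciferase fusion; 0% = DMSO wells and 100% = positive control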
BaF3 parental: parental Ba/F3 viability inhibition as JAK2V617F counter-screen; CellTiter-Glo ATP luminescence; inhibition, % at 5.6 µM; 1.1% of 220,000 active; AID 1486;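 active = inhibition above a per-campaign cutoff, the mean inhibition of all tested compounds plus 3 SD, cut at about 27% in these data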;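 also: 0% = DMSO wells and 100% = JAK Inhibitor I control wells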
IEC-6 cytotox: IEC-6 cytotoxicity, counter-screen for KLF5 inhibitors; luminescence viability; inhibition, % at 5 µM; 0.78% of 290,000 active; in the data active = inhibition above about 22%;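 also: 0% = plate median of test compound wells and 100% = cytotoxic reference compound wells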
Ba/F3 V617F tox: reduce viability of Ba/F3 cells dependent on JAK2V617F; 1.1% of 220,000 active; Ba/F3 EpoR-JAK2V617F viability, ATP luminescence; inhibition, % at 5.6 µM;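 active = inhibition above the campaign mean plus 3 SD over all tested compounds, cut at about 24% in these data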;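 also: cytokine-independent growth of Ba/F3 cells driven by EpoR plus mutant JAK2; 0% = DMSO-treated cells and 100% = JAK inhibitor I control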
APP transl inh: APP translation inhibition; inhibition, % at 2 µM; 0.82% of 190,000 active; SH-SY5Y APP 5'UTR-luciferase reporter, luminescence; AID 1285;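 active = inhibition above a set limit, derived from the sample mean plus 3 SD, cut at about 45% in these data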
* = called active by the depositor; · = not tested or not shown. Sampled rows, rich in hits. Any-hit rate of the full collection: about 2.2%.

SMILES	KLF5 inhibitor	aSyn UTR inh	BaF3 parental	IEC-6 cytotox	Ba/F3 V617F tox	APP transl inh
CCCCS(=O)(=O)N1CCN(S(=O)(=O)c2ccc(Cl)s2)CC1	-21	14	·	0	·	·
Cc1ccccc1N=C/C=C1\N(C)c2ccccc2C1(C)C	-18	-18	48*	-1	1	-14
CC(C)(C)C(=O)Nc1ccc(N=Nc2ccccc2)cc1	-9	79*	6	-1	4	-114
COC(=O)c1ccc(C2C(C#N)=C(N)Oc3cc(N)ccc32)cc1 (stereo not given)	3	-4	·	-3	·	·
CCOc1ccc(/C=N/NC(=O)c2[nH]ncc2Br)c(O)c1	-16	19	7	29*	21	-24
O=C(NCCN1CCCCC1)c1ccc(F)cc1Cl	-34	-5	·	-3	·	·
COC(=O)c1ccccc1NC(=O)CNc1cc(Cl)ccc1N1CCOCC1	-8	19	10	10	3	-6
N=c1c2c(n(Cc3ccc(F)cc3)c3c1CCC3)CCCC2	13	11	57*	-1	55*	8
COc1cccc(/C=N/NC(=O)c2ccc3nc[nH]c3c2)c1O	-40	1	1	-12	-4	·
COc1cccc(-c2cn3nc4c(nc3n2)CCCC4)c1	-1	104*	1	8	-6	-170
CCCC[n+]1ccn(C2=C([O-])c3ccccc3C(=O)/C2=N\S(=O)(=O)c2ccc(Cl)cc2)c1	-34	66*	-1	5	5	·
Cc1ccc(C#CC[N+]2(CC#Cc3ccc(C)cc3)CCCCC2)cc1	28	19	78*	15	96*	10
O=C(N/N=C/c1ccc([N+](=O)[O-])s1)c1cccc(Br)c1	-1	67*	10	12	6	24
Cc1csc(NC(=O)C2COc3ccccc3O2)n1 (stereo not given)	-80	62*	-1	2	-3	-149
CCCCCn1c(=N)n(CC(O)COc2ccccc2OC)c2ccccc21 (stereo not given)	11	8	28*	8	18	-1
CCN(CC(=O)Nc1c(F)cccc1F)C(=O)CCN1C(=O)C2CC=CCC2C1=O (stereo not given)	·	-2	·	·	·	·
CS(=O)(=O)NCCNC(=O)c1cc(OCC(F)(F)F)ccc1OCC(F)(F)F	-16	-2	4	2	2	78*
COC(=O)CCC(=O)NC(=S)Nc1sc(C)c(C)c1C(N)=O	58	90*	71*	40*	75*	94*
Cc1cc(N/N=C/c2ccc(O)c(C)c2O)nc(-c2ccccc2O)n1	-30	87*	7	10	1	43
CC(C)CNC(=O)C(=O)NCC1OCCN1S(=O)(=O)c1cccs1 (stereo not given)	-3	12	·	1	·	·
COc1cc(C(C)=O)ccc1OCCCOc1cccc2cccnc12	-21	-7	·	1	·	·
COc1ccc2c(COC(=O)c3cccc(S(=O)(=O)NCC(C)C)c3)cc(=O)oc2c1	-10	-14	·	-9	·	·
CCc1sc(NS(C)(=O)=O)nc1-c1ccccc1	-25	-8	2	0	-4	50*
Nc1nc(Nc2cccc3ccccc23)nc(C2CCCC2=O)n1 (stereo not given)	0	-10	3	-2	2	-6
O=C(Nc1nc2ccccc2[nH]1)c1cccc(F)c1	-71	-62	·	18	·	·
SMILES	KLF5 inhibitor	aSyn UTR inh	BaF3 parental	IEC-6 cytotox	Ba/F3 V617F tox	APP transl inh
COc1cccc(/C=N/NC(=O)c2ccc(=O)[nH]n2)c1O	-6	-7	0	2	0	·
Cc1cccc(NS(=O)(=O)Cc2ccccc2)n1	-28	-5	-5	-4	-2	75*
Cc1c(NC(=O)CC(=O)Nc2c(C)n(C)n(-c3ccccc3)c2=O)c(=O)n(-c2ccccc2)n1C	15	24	4	2	-2	3
O=C(c1nn2c(C(F)(F)F)cc(-c3ccco3)nc2c1Br)N1CCCc2ccccc21	-3	93*	0	-1	-1	1
CCCCN(C(=O)Cn1ncc(Cl)c(Cl)c1=O)c1c(N)n(CC(C)C)c(=O)[nH]c1=O	7	-3	-3	-6	-3	·
COC(=O)Oc1ccc(/C=C/C(=O)OC(C)C)cc1OC(=O)OC	-101	-127	35*	13	71*	37
O=C(COC(=O)c1ccccc1C(=O)OCC(=O)NCCc1c[nH]c2ccccc12)NCCc1c[nH]c2ccccc12	·	-13	·	·	·	·
Cc1nc(NC(=O)CSc2nnc(C3CC3)n2C)sc1C	-8	-9	·	-3	·	·
O=C(/C=C\c1ccco1)Nc1cc([N+](=O)[O-])ccc1F	-39	97*	43*	-3	73*	94*
c1ccc2[nH]c(-c3cscn3)nc2c1	-81	-99	2	-3	0	-21
CN[C@H]1CCc2cc(OC)c(OC)c(OC)c2-c2ccc(N(C)CC(OC)OC)c(=O)cc21	4	70*	·	10	·	·
Cc1oc(-c2ccccc2Cl)nc1CS(=O)(=O)CC(=O)NCCN1CCOCC1	-9	4	·	-4	·	·
Cc1cccc2sc(NNC(=O)c3ccc(S(=O)(=O)N4CCc5ccccc5C4)cc3)nc12	25	67*	6	3	-1	20
O=C(N/N=C/c1ccco1)c1ccc(Br)o1	-52	-23	96*	-1	-5	-2
Cn1c(=O)c2[nH]c(CNCc3ccccc3Cl)nc2n(C)c1=O	10	-7	5	5	3	4
CCOC(=O)C1(Cc2ccc(OC)cc2)CCN(C(=O)CCc2cccnc2)CC1	0	-9	2	4	-3	-7
CCc1nnc(NC(=O)c2nc(Cl)ccc2Cl)s1	-36	0	·	-2	·	·
Cc1ccccc1Nc1nc(N)c2ccccc2n1	-7	-9	16	20	17	-144
NS(=O)(=O)c1ccc(CNC(=O)c2ccncc2)cc1	-2	10	·	-4	·	·
Cc1cc(C)n(CC(C)(O)c2ccccc2)n1 (stereo not given)	·	17	·	·	·	·
COc1ccc(C)cc1NC(=O)c1nnn(Cc2cc(C)ccc2C)c1N	-4	30	0	4	-2	13
COc1ccc(C(=S)N2CCN(c3cccc(Cl)c3)CC2)c(OC)c1	40	43	41*	54*	71*	84*
CC1CC(C)CN(C(=O)C2CCN(S(=O)(=O)c3ccc4c(c3)CC(C)N4C(=O)C3CC3)CC2)C1 (stereo not given)	-4	15	·	5	·	·
Cn1nc(CC(=O)Nc2ccc3c(c2)OCCO3)c2ccccc2c1=O	18	16	53*	8	48*	5
CCOc1ccc(-c2cc(CCCC(=O)NCc3ccco3)no2)cc1	-9	73*	-1	-1	-2	41
CC(C)CCn1nc(C(=O)Nc2nc3c(s2)CCCC3)c2ccccc2c1=O	-19	68*	2	9	-3	7
C=CC(=O)N=c1sc2ccccc2n1-c1ccccc1	-14	70*	2	13	3	39
